Rows were chosen to be rich in hits. Some 20% of all compounds tested hit in one or more screens of this group.
Pf growth 96h: P. falciparum growth inhibition at 96 hour, primary screen for plastid delayed-death inhibitors. 6.9% of 320,000 active. Potency, µM (titrated, usually from 28.7 µM), for the others: at the highest dose activity change, negative = inhibition, actives largely listed as inhibitors. AID 504834. P. falciparum luciferase reporter growth, 96 h; further: potency means the concentration at half of the fitted maximal effect; on the % scale 0 is the no-effect control and ±100 the full control effect
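Parasite growth measured via integrated firefly luciferase reporter in P. falciparum. Infected erythrocytes at 2% hematocrit, 0.05% parasitemia final were treated 96 hours at 37 C under 5% CO2, and luminescence was read.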
CHX counter: counter-screen hit for Shiga toxin inhibitors, cycloheximide. cell reporter, cycloheximide protein synthesis inhibition counterscreen. max response, %. 12% of 300,000 active. AID 2314; in the data active means max response mostly above about 13%, no sharp cut-off; inactive means mostly below about 14%; further: read at 38.3 µM for the half of the compounds with a filed dose; 0% is about no effect
HCMV inh: blocks human cytomegalovirus replication; HFF cells, HCMV-luciferase reporter, 72 h; active compounds read low; activity change, negative = inhibition, % at 57.5 µM; 4.5% of 410,000 active; AID 1259415; in the data active means activity change below about -60%; inconclusive means no clear call, values can overlap the other calls; inactive means above about -39%; further: on the % scale 0 is the no-effect control and ±100 the full control effect
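Human foreskin fibroblasts infected with luciferase-reporter HCMV at MOI 1 PFU/cell, compounds at two doses. Luciferase measured 72 h post infection; normalized to buffer-only basal and Salinomycin (10uM) controls.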
Shiga inhibitor: Shiga toxin inhibition; Vero cells, Shiga toxin protein synthesis inhibition reporter; inhibition, % at 38.7 µM; 9.2% of 290,000 active; AID 2315; in the data active means inhibition mostly above about 28%, no sharp cut-off; inactive means mostly below about 43%; further: 0% is about no effect
Pf growth 48h: inhibits P. falciparum growth in the first generation, 48 h; P. falciparum luciferase growth in erythrocytes, 48 h; 5.9% of 310,000 active; Potency, µM (titrated, usually from 28.7 µM), inactives show top-dose activity change, negative = inhibition, usual class: inhibitors; AID 504832; further: potency means the concentration at half of the fitted maximal effect; on the % scale 0 is the no-effect control and ±100 the full control effect
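Luciferase-expressing parasites in RBCs, 2% Hct / 0.1% parasitemia final; RPMI 1640 + 0.5% Albumax; 37 C, 5% CO2, one generation; luminescence read-out, lower signal = inhibition.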
* marks the source's active call; other numbers are inactive results. Unless noted, the call rests on the fitted dose curve; in most records, active means well fitted inhibition curve with a large enough effect; inconclusive means small, poorly fitted or top-dose-only effect, or another doubt; inactive means no such curve, though single readings can be large or run the other way.

For O=C(CCc1c[nH]c2ccccc12)Nc1ncccc1O the results were Pf growth 96h 35%, CHX counter 16*, HCMV inh -6, Shiga inhibitor 16 and Pf growth 48h 54%.
`CCOc1ccccc1Nc1ncccc1C(=O)O` gave Pf growth 96h 1%, CHX counter -1, HCMV inh -1 and Shiga inhibitor 15.
OCCC#Cc1ccc(CN2CCN(CCc3ccccc3)C(CCO)C2)cc1 (stereo not given) was read as Pf growth 96h 8.3µM*, CHX counter -1, HCMV inh 79 and Pf growth 48h inconclusive.
For CCOC(=O)N1CCN(C(=O)c2ccc3nc4ccc(Cl)cc4c(=O)n3c2)CC1 the results were Pf growth 96h inconclusive, CHX counter -1, HCMV inh -97*, Shiga inhibitor -4 and Pf growth 48h 5%.
COCCCNC(=S)Nc1cc2oc3ccccc3c2cc1OC was read as Pf growth 96h inconclusive, CHX counter 11*, HCMV inh 4, Shiga inhibitor 17 and Pf growth 48h inconclusive.
Cc1ccc(C(=O)Nc2ccc(Nc3ccccc3)cc2)cc1Br was read as HCMV inh 35.
For COc1ccc(/C=C2\Sc3ccc(C(=O)N4CCN(Cc5ccccc5)CC4)cc3N(C)C2=O)cc1OC the results were Pf growth 96h inconclusive, CHX counter -1, HCMV inh -83*, Shiga inhibitor 1 and Pf growth 48h inconclusive.
CC(C)=CCC/C(C)=C/Cc1c(O)ccc(C(=O)/C=C/c2ccc(O)cc2)c1O was read as Pf growth 96h 8.3µM*, CHX counter 15, HCMV inh -24, Shiga inhibitor 38 and Pf growth 48h inconclusive.
O=C1Cc2ccccc2C(=O)N1c1ccc(F)cc1Cl was read as Pf growth 96h -8%, CHX counter -2, HCMV inh 23, Shiga inhibitor -8 and Pf growth 48h inconclusive.
COc1ccc(C2(c3ccc(OC)cc3)NC(=O)N(CC(=O)Nc3ccc(C(=O)N(C)C)cc3)C2=O)cc1 was read as Pf growth 96h inconclusive, CHX counter -2, HCMV inh -66*, Shiga inhibitor -12 and Pf growth 48h inconclusive.
COc1ccc2c(c1)NP(=S)(Oc1ccccc1)N2 (stereo not given) was read as Pf growth 96h 103%, CHX counter 64*, HCMV inh 22, Shiga inhibitor 86* and Pf growth 48h 76%.
For O=c1c2cc(F)ccc2sn1-c1ccccc1 the results were Pf growth 96h 5.2µM*, HCMV inh -30 and Pf growth 48h 4.1µM*.
Cc1nc2ccccc2nc(C)c1=NOCc1ccccc1Cl was read as Pf growth 96h inconclusive, CHX counter 39*, HCMV inh -15, Shiga inhibitor 86* and Pf growth 48h inconclusive.
For CC(=O)c1cccc(NC(=O)COC(=O)c2ccc3c(c2)OCO3)c1 the results were Pf growth 96h 10%, HCMV inh 3 and Pf growth 48h 24%.
For Cc1ccc(C(=O)NCCSc2ccc(Cl)cc2)cc1S(=O)(=O)Nc1ccccc1 the results were Pf growth 96h inconclusive, CHX counter 4, HCMV inh inconclusive, Shiga inhibitor 12 and Pf growth 48h inconclusive.
Screening O=C(NCc1ccccc1Cl)C1CCC(CNc2nc(=S)[nH]c3ccccc23)CC1 (stereo not given) returned Pf growth 96h inconclusive, CHX counter -2, HCMV inh -26, Shiga inhibitor -23 and Pf growth 48h inconclusive.
For COc1ccc(C(=O)CSc2nnc(NC(=O)C3CC(=O)N(c4ccccc4C)C3)s2)cc1 (stereo not given) the results were Pf growth 96h inconclusive, CHX counter 5, HCMV inh -20, Shiga inhibitor 20 and Pf growth 48h -1%.
Cc1ccc(S(N)(=O)=O)cc1NC(=O)/C=C/c1ccc2c(c1)OCO2 was read as Pf growth 96h 302%, CHX counter 10, HCMV inh 18, Shiga inhibitor 17 and Pf growth 48h 38%.
O=[N+]([O-])c1cccc(-c2nc3ccc([N+](=O)[O-])cc3[nH]2)c1 was read as Pf growth 96h -7%, CHX counter 12, HCMV inh 11, Shiga inhibitor 40 and Pf growth 48h inconclusive.
CC(NNC(=S)N1CCCCCC1)c1ccc2ccccc2n1 (stereo not given) was read as HCMV inh -94*.
Cn1nc(-c2ccccc2)cc1NC(=O)Nc1ccccc1F was read as Pf growth 96h 50%, CHX counter 36*, HCMV inh 29, Shiga inhibitor 57 and Pf growth 48h 60%.
